Compound activity from PubChem BioAssay.
The list is not random: actives were taken first. Their share in the collection is about 1.9%.
eIF4H inh = human eIF4H binding inhibitors, primary screen, translation initiation inhibitor project, biochemical, uHTS, fluorescence polarization; eIF4H fluorescence polarization binding assay; inhibition, % at 35 µM; Eukaryotic translation initiation factor 4H (Homo sapiens), Q15056; 0.94% of 290,000 active;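 further: calls also rest on retests at 20 µM and on dose response follow-up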
PABP FP inh = PABP poly(A) RNA binding inhibitors, primary screen, biochemical, fluorescence polarization, uHTS; Polyadenylate-binding protein 1 (Homo sapiens), P11940; calls only at 35 µM; 1% of 290,000 active; AID 2014, 2009;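 further: calls also rest on retests at 20 µM and on dose response follow-up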
Target sequence (P11940 whole entry, looked up): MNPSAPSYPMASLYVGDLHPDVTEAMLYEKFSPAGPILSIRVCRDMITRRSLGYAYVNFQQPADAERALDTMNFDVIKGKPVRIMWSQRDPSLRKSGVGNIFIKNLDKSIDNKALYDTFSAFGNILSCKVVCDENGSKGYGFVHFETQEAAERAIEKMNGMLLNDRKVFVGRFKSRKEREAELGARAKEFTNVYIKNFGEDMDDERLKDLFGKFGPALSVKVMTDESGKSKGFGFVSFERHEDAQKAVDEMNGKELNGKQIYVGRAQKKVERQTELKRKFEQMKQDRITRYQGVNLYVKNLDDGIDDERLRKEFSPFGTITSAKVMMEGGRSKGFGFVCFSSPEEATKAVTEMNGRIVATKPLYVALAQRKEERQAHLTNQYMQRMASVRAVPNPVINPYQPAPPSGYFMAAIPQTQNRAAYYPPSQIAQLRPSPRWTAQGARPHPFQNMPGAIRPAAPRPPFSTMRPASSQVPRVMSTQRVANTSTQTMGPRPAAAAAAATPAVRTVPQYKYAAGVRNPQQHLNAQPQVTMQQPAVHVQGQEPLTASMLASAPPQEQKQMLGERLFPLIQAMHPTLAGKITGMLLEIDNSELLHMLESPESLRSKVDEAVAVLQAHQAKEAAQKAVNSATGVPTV
14-3-3 Bad inh = inhibitors of 14-3-3 zeta/Bad binding, primary screen, biochemical, TR-FRET, bovine 14-3-3 zeta | 14-3-3 protein zeta/delta (Bos taurus), P63103 | 0.71% of 220,000 active | inhibition, % at 21.7 µM | TR-FRET 14-3-3zeta/Dy647-pBad peptide displacement, 1 h;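 active means inhibition above about 70%, limit read from the data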
eIF4E 4G PPI = eIF4E–eIF4G protein interaction inhibitors, primary screen, biochemical, uHTS, TR-FRET, eIF4GI fragment; TR-FRET eIF4E-eIF4GI(517-606) binding, 2 h; inhibition, % at 21.7 µM; 0.37% of 220,000 active; AID 782, 2007;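 active means inhibition above about 30%, limit read from the data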
PABP1 MLLE inh = inhibitors of PABP1 MLLE–PAM2 peptide binding, primary screen, biochemical, fluorescence polarization, FITC-PAM2, GST-MLLE | Polyadenylate-binding protein 1 (Homo sapiens), P11940 | inhibition, % at 20 µM | 0.36% of 360,000 active; in the data active means inhibition above about 35%, passing the limit was not always enough
Hits are given with their value; i = inactive; ? = inconclusive; nt = no result shown; + = active, no number; ! = not confirmed by another sample; [ ] = remark or other dose. Unless noted, how the calls were made is not given here.

SMILES | eIF4H inh | PABP FP inh | 14-3-3 Bad inh | eIF4E 4G PPI | PABP1 MLLE inh
CN1CCN(c2nc3c(c(=O)[nH]c(=O)n3C)n2CCCSc2nnnn2-c2ccccc2)CC1 | i | i | i | i | i
Cc1ccc(NC(=O)/C(CN(C)C)=N\O)cc1 | i | i | 93.4[fluorescence artefact?] | i | i
Cc1ccc(C(=O)N/C(=C/c2ccco2)C(=O)NCc2ccco2)cc1 | i | i | nt | nt | i
Clc1ccc(-c2nc3ncccn3c2Nc2ccc3c(c2)OCO3)cc1 | 61 | + | i | i | i
Cn1cc(/C=N/NC(=O)c2cc3cc(Br)ccc3o2)c2ccccc21 | i | i | i | i | i
COc1ccc(/C=C(\C#N)C(=O)Nc2cccnc2)cc1 | i | i | i | i | i
CC(/C=N/Nc1nc(C)cc(C)n1)=C\c1ccc(C(C)C)cc1 | i | i | i | i | i
CSCCC(C(=O)Nc1c(C)cccc1C)N1CCN(c2ccc(F)cc2)CC1 (centres undefined) | nt | nt | nt | nt | i
CC[C@H]1C(O)C[C@H]2CCN3C(=O)CCC[C@H]1[C@H]23 (some centres undefined) | nt | nt | nt | nt | i
Cc1cc(C)n(CC(=O)NNC(=O)COc2ccc(Br)cc2F)n1 | nt | nt | nt | nt | 101.4
N#CC1=C(N)Oc2cc(N)ccc2C1c1ccc(F)cc1F (centres undefined) | i | + | nt | nt | i
Nc1nn(S(=O)(=O)c2ccccc2)cc1-c1cccc([N+](=O)[O-])c1 | + | + | i | i | i
Nc1ncnc2c1cnn2C1CCCCC1 | i | i | i | i | i
O=C(COC(=O)c1ccccc1S(=O)(=O)N1CCCCC1)NCC(F)(F)F | + | + | i | i | i
COc1ccc(/C=C2\SC(=O)N(CCC(=O)Nc3ccccc3)C2=O)cc1OC | i | i | i | i | i
Cc1[nH]n(-c2ccccc2)c(=S)c1C=Nc1cccc([N+](=O)[O-])c1 | i | i | i | 54.8 | i
COc1ccc(OCC(=O)NNC(=O)c2cccnc2)cc1 | i | i | 91.5 | i | i
Clc1ccc(-c2nc3ccc(Cl)cn3c2Cc2ccsc2)cc1 | nt | nt | nt | nt | i
Cc1c(NC(=S)NC(=O)c2cccc3ccccc23)cccc1C(=O)O | i | i | nt | nt | 44
Cc1nc2ccccn2c(=O)c1NC(=O)c1ccc2c(c1)OCO2 | nt | nt | nt | nt | i
COCCOC(=O)C1=C(C)NC(=O)NC1c1ccco1 (centres undefined) | 58 | + | i | i | i
CC(=O)c1cccc(NC(=O)c2cc(C(C)C)on2)c1 | i | i | i | i | i
CCOC1=CC2=C(C(=O)C(Cl)=CC2=O)[C@@H]2CN(S(=O)(=O)c3ccc(C)cc3)[C@@H](c3ccccc3)[C@H]12 | nt | nt | nt | nt | 46
Cc1ccc(C)c(C(=O)N(C)CC(=O)Nc2ccccc2C(F)(F)F)c1 | i | i | i | i | i
O=C1CCCC2=C1C(c1ccc(Cl)cc1)n1c(s/c(=C\c3ccc4ccncc4c3)c1=O)=N2 (centres undefined) | 55.2 | + | i | i | i
SMILES | eIF4H inh | PABP FP inh | 14-3-3 Bad inh | eIF4E 4G PPI | PABP1 MLLE inh
COc1ccc(CN(C)S(=O)(=O)c2c(C)noc2C)cc1OC | nt | nt | nt | nt | i
CC1CCN(C(=O)C(=O)Nc2sc3c(c2C(N)=O)CC(C)(C)OC3)CC1 | i | i | nt | nt | i
C/C(=N\NC(=O)c1cccc(F)c1)c1ccc(NC(=O)Cc2ccccc2)cc1 | i | i | nt | nt | i
COc1ccc(-n2c(COc3cccc4ccccc34)nnc2SC(C)C(=O)O)cc1 (centres undefined) | i | i | i | i | i
Cc1cc2ccccc2n1CCNC(=O)C1CC1 | i | + | nt | nt | i
COc1cc(/C=C2\SC(=O)N(CCN)C2=O)ccc1OS(=O)(=O)c1cc(C)ccc1C | i | i | 84.5 | i | i
COc1ccc2cc(C(c3nnnn3C(C)(C)C)N3CCc4ccccc4C3)c(=O)[nH]c2c1 (centres undefined) | i | i | i | i | nt
CC1(C)CCCN(C(=O)c2ccc3c(c2NCCO)C(=O)c2ccccc2C3=O)C1 | i | i | 80.7[fluorescence artefact?] | i | i
CC(C)N1CCc2c(sc(NC(=O)c3cc4cc([N+](=O)[O-])ccc4s3)c2C(N)=O)C1 | i | i | 95 | i | i
CCC1(CC)C(=O)N(c2ccccc2)C(=N)N(c2ccccc2)C1=O | nt | nt | nt | nt | i
O=C(CSc1nc2ccccc2s1)c1cc2ccccc2o1 | 60 | + | i | i | i
CCOC(=O)COc1nc(-c2ccco2)cc(-c2ccco2)c1C#N | 89 | + | i | i | i
Cc1cc(CNC[C@H]2O[C@@H](n3ccc(=O)[nH]c3=O)[C@H](O)[C@@H]2O)no1 | nt | nt | nt | nt | i
CC(C)=C[C@H]1C[C@H](C)[C@H]2CC[C@H](C)c3c(O[C@@H]4OC[C@@H](O)[C@H](O)C4O)c(O)c(C)c1c32 (some centres undefined) | nt | nt | nt | nt | i
Cn1c(=O)c2[nH]c(COc3ccccc3)nc2n(C)c1=O | nt | nt | nt | nt | 63
Cc1ccc(Cl)c(OCCCN(C)Cc2ccccc2)c1 | i | i | 72 | i | i
O=c1cc[nH]c2c1ccc1c(=O)cc[nH]c12 | 86 | i | nt | nt | i
COc1cccc(/C=C2\SC(=S)N(CCCC(=O)NC3=NCCS3)C2=O)c1 | i | + | nt | nt | i
Cc1ccc(S(=O)(=O)Nc2csc(C)c2C(=O)O)cc1 | i | i | 72.8 | i | nt
COc1ccc(-c2nc(C)ncc2-c2csc(C)n2)c(O)c1 | 73.0 | + | i | i | i
Cc1coc2c1C(=O)C(=O)c1c-2ccc2c1CCCC2(C)C | 64 | + | i | i | i
CCCCCn1c(C(Cc2ccccc2)NC(=O)COC)nc2ccccc21 (centres undefined) | i | i | i | i | i
Cc1c(NC(=S)NC(=O)c2ccc(COc3ccccc3)cc2)cccc1C(=O)O | i | i | nt | nt | 39
c1cncc(-c2nc3ccccc3o2)c1 | i | + | nt | nt | i
O=C1NC(=S)S/C1=C\C=C\c1ccc([N+](=O)[O-])o1 | 95 | + | 87 | i | i
SMILES | eIF4H inh | PABP FP inh | 14-3-3 Bad inh | eIF4E 4G PPI | PABP1 MLLE inh
O=C(NC(=S)Nc1ccccc1Br)c1ccc2c(c1)OCO2 | i | i | nt | nt | i
CC1(C)CC(NCc2cccc([N+](=O)[O-])c2)CC(C)(C)N1 | 81 | + | nt | nt | i
CCN(CC)c1ccc(SS(=O)(=O)O)cc1 | i | i | i | i | 43!
CCN(CC(=O)Nc1c(F)cccc1F)C(=O)C1(c2ccccc2)CC1 | i | i | nt | nt | i
COc1ccc(N2C3=C(CC4=C2CCCC4=O)C(=O)CCC3)cc1 | 105 | + | i | i | 79
CCOc1cc(CN2CCCCC2)ccc1OC | i | i | i | i | i
